Experimental findings from PubChem BioAssay are described below.

Assay [1] can be described thus: anti-His antibody binders, primary screen, artefact control for SMM control protein annotation, biochemical, small-molecule microarray, 635 nm fluorescence (AID 1128).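 Note: score merges feature fluorescence with signal-to-noise for each printed compound spot.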 Particulars: anti-His Alexa647 antibody binding, higher = more signal.
For assay [2], the system named is Human papillomavirus type 1a E7 protein (residues 1-88). In words: HPV1a E7 small-molecule binders, primary screen, biochemical, small-molecule microarray, residues 1-88, 635 nm (AID 1129). Conditions: small-molecule microarray binding, fluorescence 635 nm; higher = more signal.
Assay [3] deals with Focal adhesion kinase 1 (Homo sapiens) (UniProt Q05397). In words: small-molecule microarray binders of FAK, primary screen, biochemical, 635/667 nm fluorescence, BSA, DTT (AID 1130).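 Note: composite of spot emission at 667 nm and signal to noise over triplicate slides.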 Conditions: PTK2 binding, 635 nm fluorescence, higher = more signal.
Chain of Focal adhesion kinase 1 (Homo sapiens) (Q05397 whole entry, looked up): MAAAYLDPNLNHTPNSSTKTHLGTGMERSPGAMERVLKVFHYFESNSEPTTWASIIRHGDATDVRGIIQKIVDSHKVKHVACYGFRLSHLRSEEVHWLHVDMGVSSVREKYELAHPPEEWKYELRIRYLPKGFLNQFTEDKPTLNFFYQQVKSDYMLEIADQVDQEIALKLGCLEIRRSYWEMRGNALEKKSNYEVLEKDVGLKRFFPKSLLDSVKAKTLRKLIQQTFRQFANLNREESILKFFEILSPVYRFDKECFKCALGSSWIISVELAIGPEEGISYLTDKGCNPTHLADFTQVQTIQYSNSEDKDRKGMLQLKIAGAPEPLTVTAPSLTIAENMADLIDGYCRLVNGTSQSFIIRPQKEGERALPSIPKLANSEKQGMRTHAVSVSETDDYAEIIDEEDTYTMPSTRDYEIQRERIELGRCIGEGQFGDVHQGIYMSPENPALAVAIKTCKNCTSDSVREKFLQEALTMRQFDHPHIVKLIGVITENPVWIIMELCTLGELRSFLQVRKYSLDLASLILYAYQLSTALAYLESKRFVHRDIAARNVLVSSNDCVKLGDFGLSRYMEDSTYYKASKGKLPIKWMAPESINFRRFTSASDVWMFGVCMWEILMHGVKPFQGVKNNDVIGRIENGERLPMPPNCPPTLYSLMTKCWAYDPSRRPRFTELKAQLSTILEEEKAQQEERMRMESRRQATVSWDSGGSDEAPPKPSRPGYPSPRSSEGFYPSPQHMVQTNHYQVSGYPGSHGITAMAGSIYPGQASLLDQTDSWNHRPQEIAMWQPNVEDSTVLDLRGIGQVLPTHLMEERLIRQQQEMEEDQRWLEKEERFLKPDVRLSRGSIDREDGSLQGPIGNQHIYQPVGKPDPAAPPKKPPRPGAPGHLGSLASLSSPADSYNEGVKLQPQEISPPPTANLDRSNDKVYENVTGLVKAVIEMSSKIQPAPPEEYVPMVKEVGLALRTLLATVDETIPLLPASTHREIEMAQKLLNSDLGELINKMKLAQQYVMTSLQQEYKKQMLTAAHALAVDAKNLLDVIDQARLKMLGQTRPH
For assay [4], the system named is Fibrinogen (Alexa647-labelled). In words: fibrinogen binders on compound microarrays, profiling panel, artefact control for SMM control-protein annotation, biochemical, small-molecule microarray, 635/667 nm fluorescence (AID 1131).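 Note: z-score merges 667 nm fluorescence with per-spot signal-to-noise over triplicate slides.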 Conditions: fibrinogen-A647 binding fluorescence, higher = more signal.
The target in assay [5] is Follistatin (Homo sapiens) (UniProt P19883). In words: follistatin binders on small-molecule microarrays, primary screen, biochemical, small-molecule microarray, 635/667 nm fluorescence (AID 1132). Particulars: FST binding, 635 nm fluorescence, higher = more signal.
Chain of Follistatin (Homo sapiens) (P19883 whole entry, looked up): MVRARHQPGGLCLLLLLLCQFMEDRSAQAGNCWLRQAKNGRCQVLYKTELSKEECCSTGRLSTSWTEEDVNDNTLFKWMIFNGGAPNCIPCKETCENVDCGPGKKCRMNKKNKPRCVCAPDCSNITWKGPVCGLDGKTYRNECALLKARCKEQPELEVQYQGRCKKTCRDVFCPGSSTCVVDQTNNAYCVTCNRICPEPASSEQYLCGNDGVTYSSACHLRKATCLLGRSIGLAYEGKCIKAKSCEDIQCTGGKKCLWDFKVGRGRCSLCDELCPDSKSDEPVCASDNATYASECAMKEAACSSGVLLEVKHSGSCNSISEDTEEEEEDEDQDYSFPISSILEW
Assay [6] has as its target Fibroblast growth factor 2 (Homo sapiens) (UniProt P09038). Briefly: FGF2 binders on small-molecule microarrays, primary screen, biochemical, small-molecule microarray, 635/667 nm fluorescence (AID 1133). Conditions: small-molecule microarray binding, FGF2, fluorescence 635/667; higher = more signal.
Assay [7] in a line: mitochondrial membrane potential change in A549 cells, profiling panel, cell-based, JC-1 fluorescence, basal, 24 h, 100 nL (AID 1138).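 Note: A549 lung adenocarcinoma cells under basal conditions with no added stimulus; test concentration not given here.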 Particulars: higher = more signal.
For a further assay, the system named is Lefty1. In words: Lefty1 binders on small-molecule microarrays, primary screen, biochemical, small-molecule microarray, 635/667 nm fluorescence (AID 1139). Conditions: small-molecule microarray binding, fluorescence 635/667; higher = more signal.
Assay [8] concerns wheat germ agglutinin (Triticum aestivum), Alexa647-labelled. In words: wheat germ agglutinin binders on compound microarrays, profiling panel, artefact control for SMM control-protein annotation, biochemical, small-molecule microarray, 635/667 nm fluorescence (AID 1140).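 Note: score merges 667 nm feature emission with signal to noise over triplicate slides.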 Particulars: WGA-A647 binding, 635 nm fluorescence, higher = more signal.
Assay [9] concerns the target Luciferin 4-monooxygenase (Photinus pyralis) (UniProt P08659). In words: firefly luciferase enzyme inhibitors, primary screen, biochemical, luminescence, purified enzyme, 2006 set (AID 1141).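 Note: cell-free assay with purified firefly luciferase at 100 ng per well in PBS; test concentration not given here.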 Particulars: SteadyGlo luminescence, 30 min, higher = more signal, called active from +8 up or from −8 down.
The subject of assay [10] is Wnt5a (protein binding on small-molecule microarray). Briefly: Wnt5a binders on small-molecule microarray, primary screen, biophysical, 635/667 nm fluorescence (AID 1142).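 Note: fluorescence read at 667 nm with signal to noise per printed feature.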 Conditions: 635 nm fluorescence, higher = more signal.
The nature of assay [11]: cell viability in Huh7 cells, primary screen, cytotoxicity control for HCV replication inhibitor project, CellTiter-Glo luminescence, basal, 48 h (AID 1143).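 Note: Huh7 hepatoma cells carrying a hepatitis C replication reporter with no stimulus; test concentration not given here.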 Particulars: Huh7 HCV replicon, higher = more signal, called active from +8 up or from −8 down. A general note: ATP-based viability assays read luminescence as a measure of living cells.
Assay [12] is described as follows: P. aeruginosa biofilm formation inhibitors, primary screen, PAO1 strain, BacTiter-Glo luminescence, LB-PBS (AID 1144). Particulars: 12 h, higher = more signal.
Assay [13] is described as follows: CREB reporter modulators without forskolin, primary screen, cell-based, PC12, CRE-LacZ reporter, unstimulated (AID 1145). Conditions: no forskolin, luminescence, 4.5 h, higher = more signal, called active from +8 up or from −8 down.
Assay [14] is described as follows: CREB reporter modulators under forskolin, primary screen, cell-based, PC12, CRE-LacZ reporter, forskolin-stimulated (AID 1146).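 Note: PC12 cells with 6xCRE LacZ reporter stimulated by forskolin 10 µM; beta-galactosidase reporter signal reflecting CREB driven transcription.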 Conditions: luminescence, 4.5 h, higher = more signal, called active from +8 up or from −8 down.
Assay [15] deals with Streptavidin (Streptomyces avidinii) (UniProt P22629). In words: streptavidin binders on small-molecule microarray, primary screen, artefact control for SMM compound annotation, biophysical, 635/667 nm fluorescence (AID 1147).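 Note: signal reflects streptavidin binding to arrayed compounds as a control protein.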 Particulars: streptavidin binding, higher = more signal.
Chain of Streptavidin (Streptomyces avidinii) (P22629 whole entry, looked up): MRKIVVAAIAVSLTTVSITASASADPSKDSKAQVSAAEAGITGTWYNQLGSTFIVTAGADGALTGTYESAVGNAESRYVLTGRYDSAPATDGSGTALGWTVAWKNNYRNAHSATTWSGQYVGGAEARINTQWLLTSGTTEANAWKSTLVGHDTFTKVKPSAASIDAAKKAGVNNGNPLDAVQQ
A short description of assay [16]: small-molecule binders of probe aInhba, primary screen, biochemical, small-molecule microarray, 635/667 nm fluorescence (AID 1148).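 Note: score merges 667nm spot fluorescence with signal-to-noise for antibody binding to printed compounds.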 Conditions: higher = more signal.
Assay [17] concerns the target Torsin-1A (Homo sapiens) (UniProt O14656). Briefly: torsin A binders from cell lysate, primary screen, small-molecule microarray, wild-type, 635/667 nm (AID 1149). Conditions: COS7 hTOR1A-WT lysate, 635 nm fluorescence, higher = more signal.
For assay [18] the target is unchanged. Briefly: small-molecule binders of mutant TOR1A in lysate, primary screen, cell lysate, small-molecule microarray, COS7 lysate, 635/667 nm fluorescence (AID 1150).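 Note: score pools 667 nm emission and signal to noise measuring lysate protein binding.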 Conditions: COS7 hTOR1A mutant lysate, 635 nm fluorescence, higher = more signal.
The subject of assay [19] is Sonic hedgehog protein (Shh). Briefly: small-molecule binders of Shh protein, primary screen, biochemical, small-molecule microarray, 635/667 nm fluorescence (AID 1151).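 Note: Shh protein binding to compounds spotted on small-molecule microarray slides; score combines spot fluorescence intensity with signal-to-noise across triplicate slides.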 Conditions: small-molecule microarray binding, 635 nm fluorescence; higher = more signal.

Activity calls are given as the source filed them. Unless noted, the rule behind the calls is not given here.

Chain of Luciferin 4-monooxygenase (Photinus pyralis) (P08659 whole entry, looked up): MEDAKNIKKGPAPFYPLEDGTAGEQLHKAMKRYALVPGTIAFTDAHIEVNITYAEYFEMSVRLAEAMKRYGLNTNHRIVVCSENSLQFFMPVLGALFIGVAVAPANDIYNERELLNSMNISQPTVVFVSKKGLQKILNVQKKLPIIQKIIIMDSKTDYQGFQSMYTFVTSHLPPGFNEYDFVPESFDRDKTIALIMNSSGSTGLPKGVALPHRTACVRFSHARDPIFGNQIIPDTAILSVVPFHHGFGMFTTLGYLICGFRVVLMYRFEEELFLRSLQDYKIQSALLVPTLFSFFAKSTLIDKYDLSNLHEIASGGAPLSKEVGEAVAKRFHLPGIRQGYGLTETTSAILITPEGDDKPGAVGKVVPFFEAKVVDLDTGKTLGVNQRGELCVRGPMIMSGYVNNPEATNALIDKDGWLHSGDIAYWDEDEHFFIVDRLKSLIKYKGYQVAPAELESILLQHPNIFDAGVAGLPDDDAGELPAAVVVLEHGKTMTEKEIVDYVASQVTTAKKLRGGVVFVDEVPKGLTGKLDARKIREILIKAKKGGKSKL
Chain of Fibroblast growth factor 2 (Homo sapiens) (P09038 whole entry, looked up): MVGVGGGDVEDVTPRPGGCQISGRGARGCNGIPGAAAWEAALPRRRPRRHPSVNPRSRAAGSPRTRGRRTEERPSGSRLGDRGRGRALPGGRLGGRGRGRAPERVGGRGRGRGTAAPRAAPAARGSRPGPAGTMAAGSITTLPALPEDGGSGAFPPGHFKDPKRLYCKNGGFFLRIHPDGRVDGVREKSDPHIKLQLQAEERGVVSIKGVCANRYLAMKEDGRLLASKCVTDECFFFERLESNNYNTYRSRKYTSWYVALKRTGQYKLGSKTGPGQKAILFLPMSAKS
Chain of Torsin-1A (Homo sapiens) (O14656 whole entry, looked up): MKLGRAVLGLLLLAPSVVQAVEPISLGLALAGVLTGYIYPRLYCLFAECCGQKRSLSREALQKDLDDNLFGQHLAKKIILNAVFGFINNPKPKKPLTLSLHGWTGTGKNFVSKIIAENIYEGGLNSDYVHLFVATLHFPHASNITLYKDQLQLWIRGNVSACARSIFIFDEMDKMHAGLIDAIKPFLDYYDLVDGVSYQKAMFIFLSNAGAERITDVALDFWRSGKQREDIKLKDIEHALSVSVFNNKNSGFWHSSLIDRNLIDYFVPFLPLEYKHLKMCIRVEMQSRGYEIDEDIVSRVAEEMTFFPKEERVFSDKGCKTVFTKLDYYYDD

In the case of `CCCNC(=O)[C@@]1(Sc2ccc(C)cc2)CC(=O)N(Cc2ccccc2)[C@@H]1c1ccc(CO)cc1I`, the composite z-score was 0.381 in [1]; 0.561 in assay [2]; 0.0147 in assay [3]; -0.122 in assay [4]; 1.38 in [5]; 1.16 in assay [6]. The composite z-score in the assay on Lefty1 is 0.427; in assay [8], 0.996; in assay [10], 0.308; in assay [15], 0.203; in [16], -0.0221; with Torsin-1A (Homo sapiens) [17], 0.123. Besides, the values for the composite z-score (in the assay with Torsin-1A (Homo sapiens) [18]; in [19]) were 0.485 and 1.96, respectively. The z-score in assay [7] was 0.651; in [9] it was 0.0043 (inactive); in assay [11] it was -1.81 (inactive); in assay [12] it was 0.029 (inactive); in assay [13], 0.0655 (inactive); in [14], 1.08 (inactive).

Turning to `NC(=O)NCC#Cc1ccc2c(c1)[C@]1(C(=O)N2)[C@H](c2ccc(O)cc2)N2[C@H](c3ccccc3)[C@H](c3ccccc3)OC(=O)[C@H]2[C@@H]1C(=O)NC[C@H](O)c1ccccc1`, the composite z-score in [1] was -0.652; in assay [2] it was -0.843; in assay [3], -0.126; in assay [4], -1.74; in assay [5] it was -2.12; in [6], -1.11. Further, the composite z-score is -3.02 with Lefty1; -1.82 in assay [8]; -0.579 in assay [10]; -1.85 in [15]; -0.239 in assay [16]; -1.19 with Torsin-1A (Homo sapiens) [17]. Moreover, the composite z-score with Torsin-1A (Homo sapiens) [18] is -1; in assay [19], -1.22. The z-score in [7] was 0.717; in assay [9], -0.498 (inactive); in [11], -0.383 (inactive); in [12], 0.502 (inactive); in assay [13] it was 0.48 (inactive); in assay [14], -0.334 (inactive).

For `COCCOC(=O)N1C(=O)[C@@]2(c3cc(C#Cc4ccc(OC)cc4)ccc31)[C@H](C(=O)N1CCc3cc(OC)c(OC)cc3C1)[C@H]1C(=O)O[C@H](c3ccccc3)[C@H](c3ccccc3)N1[C@@H]2c1ccc(O)cc1`, the composite z-score amounted to 1.13 in [1]; 1.21 in [2]; 0.226 in [3]; 0.753 in [4]; 1.25 in assay [5]; 1.17 in [6]. For the same compound, the composite z-score in the assay with Lefty1 worked out at 0.606; in assay [8], 0.659; in assay [10] it was 0.783; in [15], 0.802; in [16] it was 1.06; with Torsin-1A (Homo sapiens) [17] it was 0.58. Besides, the results for the composite z-score (with Torsin-1A (Homo sapiens) [18]; in assay [19]) were 0.984 and 0.813, respectively. Besides, the z-score in [7] was -0.406; in assay [9], -1.35 (inactive); in assay [11], -0.637 (inactive); in assay [12], 0.693 (inactive); in assay [13] it was -0.0688 (inactive); in [14], 0.236 (inactive).

Consider `NC(=O)NCC#Cc1ccc2c(c1)[C@]1(C(=O)N2)[C@H](c2ccc(OCCO)cc2)N2[C@H](c3ccccc3)[C@H](c3ccccc3)OC(=O)[C@H]2[C@@H]1C(=O)N1CCN(c2ncccn2)CC1`, for which the composite z-score in [1] was -0.192; in [2] it was 0.973; in assay [3], 0.0718; in assay [4] it was 0.879; in assay [5], 1.34; in assay [6] it was 0.502. Also, the composite z-score is 1.08 with Lefty1; 0.444 in assay [8]; 0.132 in assay [10]; -0.373 in [15]; 0.15 in [16]; 0.539 with Torsin-1A (Homo sapiens) [17]. Further, the results for the composite z-score (in the assay with Torsin-1A (Homo sapiens) [18]; in [19]) were 0.673 and 1.5, respectively. For the same compound, the z-score in [7] is -1.1; in assay [9], -1.33 (inactive); in assay [11] it was 0.342 (inactive); in [12], -0.724 (inactive); in [13] it was -0.491 (inactive); in [14], -0.301 (inactive).

Turning to `O=C1O[C@H](c2ccccc2)[C@H](c2ccccc2)N2[C@H]1[C@@H](C(=O)N1CCCCCCC1)[C@]1(C(=O)Nc3ccccc31)[C@H]2c1ccc(O)cc1`, the composite z-score in assay [1] is 3.64; in [2], 1.34; in assay [3], 3.9; in assay [4], 0.514; in assay [5], 1.55; in assay [6] it was 1.54. The composite z-score in the assay on Lefty1 was 1.85; in [8] it was 1.77; in assay [10] it was 2.61; in assay [15], 4.14; in [16] it was 2.28; with Torsin-1A (Homo sapiens) [17] it was 3.49. In addition, the composite z-score came out at 3.61 in the assay with Torsin-1A (Homo sapiens) [18] and 1.55 in assay [19]. The z-score in [7] was 0.0754; in assay [9] it was -0.809 (inactive); in assay [11], -1.21 (inactive); in [12], 0.387 (inactive); in assay [13], -0.0566 (inactive); in [14] it was -0.599 (inactive).
